# In all, about 65,000 compounds went through this assay and about 45 (0.07%) were called active. Calls come from the whole dose curve. Only a selection was taken, and actives are over-represented in it overall.
# System: T1, 
# T1 sequence (whole entry): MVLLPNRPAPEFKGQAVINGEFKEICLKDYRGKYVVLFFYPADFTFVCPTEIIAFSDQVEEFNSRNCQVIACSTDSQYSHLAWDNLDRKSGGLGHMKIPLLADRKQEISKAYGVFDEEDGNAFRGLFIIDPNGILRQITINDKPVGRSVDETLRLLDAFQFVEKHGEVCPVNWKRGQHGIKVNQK
# Assay: Schistosoma Mansoni Peroxiredoxins (Prx2)
row,Structure (SMILES),outcome
1,CCC(=O)Oc1ccc2c(C)c(Cl)c(=O)oc2c1,active
2,Cc1cc(C)c2cc(CN(CC3CCCO3)S(=O)(=O)c3ccc4c(c3)OCCO4)c(=O)[nH]c2c1 (stereo not given),active
3,O=C1c2ccccc2C(=O)N1CCCCn1c(=O)oc2ccccc21,inactive
4,CCc1nc(OCCN(CC)CC)c2oc3ccccc3c2n1.Cl,inactive
5,O=C(/N=C1\NC(=O)C(F)(C(F)(F)F)S1)NC1CCCCC1 (stereo not given),active
6,COC(=O)Cc1c(C)c2ccc(OC(=O)c3ccco3)cc2oc1=O,active
7,CC(=O)Oc1cc(OC(C)=O)c2c(C)cc(=O)oc2c1,active
8,COc1ccc(S(=O)(=O)N(Cc2cc3ccc(OC)cc3[nH]c2=O)CC2COCCO2)cc1 (stereo not given),active
9,c1ccc(Cc2nn3c(C4COc5ccccc5O4)nnc3s2)cc1 (stereo not given),inactive
10,CN(C)c1oc(-c2ccccc2Cl)nc1C#N,active

# From the GenesisPotency data set
